Here are results for five compounds from PubChem BioAssay.

The nature of test [1]: small molecules captured by biotinylated probe aFSTL3 – biochemical, small-molecule microarray, fluorescence 635/667, stem cell growth factor project, primary screen (AID 1064).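 Note: measures binding of the biotinylated anti-FSTL3 antibody to printed compounds.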 The settings on record: higher = more signal.
A short description of test [2]: binders from COS7 lysate, DM2A8 probe, primary screen, torsin A project, cell lysate, small-molecule microarray, fluorescence 635/667 (AID 1065). Particulars: higher = more signal, COS7 lysate expressing mutant human TOR1A.
Test [3] in a line: small molecules captured by biotinylated probe aFGF2 – biochemical, small-molecule microarray, fluorescence 635/667, stem cell growth factor project, primary screen (AID 1067).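 Note: measures binding of biotinylated aFGF2 protein to printed compounds on slides; z-score merges feature fluorescence and signal-to-noise across triplicate slides.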 Particulars: higher = more signal.
Test [4] in a line: small molecules captured by biotinylated probe aFGF10 – biochemical, small-molecule microarray, fluorescence 635/667, stem cell growth factor project, primary screen (AID 1071).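 Note: score merges 667 nm spot intensity and signal to noise from triplicate slides.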 The settings on record: higher = more signal.
The target of test [5] is Neurogenic locus notch homolog protein 2 (Homo sapiens) (UniProt Q04721). As to the kind of experiment: small molecules binding Notch2 protein – biochemical, small-molecule microarray, 635 nm fluorescence, stem cell growth factors, primary screen (AID 1073). The settings on record: higher = more signal.
The target in test [6] is Pro-neuregulin-1, membrane-bound isoform (Homo sapiens) (UniProt Q02297). Description: small molecules binding neuregulin-1 protein – biochemical, small-molecule microarray, fluorescence 635/667, psychiatric disease protein project, primary screen (AID 1075).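 Note: score combines 667 nm spot fluorescence with signal to noise.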 The settings on record: NRG1 binding, 635 nm fluorescence, higher = more signal.
The subject of test [7] is Neuregulin-1 EGF-like domain. As to the kind of experiment: small molecules binding NRG1 EGF domain – biochemical, small-molecule microarray, 635 nm fluorescence, primary screen (AID 1081).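 Note: binding of the protein to compounds printed on small-molecule microarray slides.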 The settings on record: higher = more signal.
A short description of test [8]: FRG1 expression reporter modulators in myotubes – cell-based, C2C12 myotubes, firefly/Renilla luciferase, luminescence, FRG1 inhibition for FSHD, primary screen (AID 1084). Particulars: FRG1 promoter luciferase, higher = more signal, called active from +8 up or from −8 down.
Test [9] in a line: small molecules captured by biotinylated probe aFST – biochemical, small-molecule microarray, fluorescence 635/667, stem cell growth factor project, primary screen (AID 1086).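 Note: score merges 667 nm fluorescence with signal-to-noise of each printed compound spot.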 The settings on record: higher = more signal.
The nature of test [10]: binders of probe aHhip on microarray, primary screen, stem cell growth factor project, biochemical, small-molecule microarray, fluorescence 635/667 (AID 1087).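 Note: score merges spot fluorescence at 667nm with spot signal to noise ratio.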 Particulars: higher = more signal.
In test [11] the test system is PRMT1 (protein arginine N-methyltransferase 1). Description: small molecules binding arginine methyltransferase PRMT1 – biochemical, small-molecule microarray, 635 nm fluorescence, primary screen (AID 1088).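 Note: binding of Prmt1 protein to compounds spotted on small-molecule microarray slides.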 The settings on record: higher = more signal.
The nature of test [12]: growth effects on S. cerevisiae YJM789 – YJM789 clinical isolate, OD600, 24 h, basal, primary screen (AID 1089).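 Note: growth of clinical yeast isolate S. cerevisiae YJM 789 seeded 1000 cells per well; test concentration not given here.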 Particulars: higher = more signal, called active from +8 up or from −8 down.
A short description of test [13]: S. pombe growth modifiers, basal conditions – strain 972, OD600, 24 h, no modulator, primary screen (AID 1090).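 Note: basal condition with compound alone and no growth modifier present; test concentration not given here.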 Particulars: S. pombe 972 growth, higher = more signal, called active from +8 up or from −8 down.
Test [14] can be described thus: budding yeast growth modifiers under rapamycin – strain BY4716, OD600, 96 h, primary screen (AID 1091). Note: test concentration not given here. Particulars: S. cerevisiae BY4716 + rapamycin, higher = more signal, called active from +8 up or from −8 down.
For test [15], the target named is Torsin-1A-interacting protein 2 (Homo sapiens) (UniProt Q8NFQ8). As to the kind of experiment: small molecules binding lysate-expressed LULL1 – cell lysate, human LULL1 lysate, 635/667 nm fluorescence, primary screen (AID 1092).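 Note: probe is lysate of COS7 cells overexpressing human LULL1; score merges per-feature 667 nm fluorescence with signal-to-noise.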 Particulars: small-molecule microarray, hLULL1 lysate binding, 635 nm fluorescence; higher = more signal.
Test [16] is described as follows: optical density change of DRC41 E. coli – strain DRC41, OD650, 24 h, E. coli filamentation project, primary screen (AID 1093).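 Note: MC1000 strain lacking acrAB efflux and sulA so SOS filamentation is blocked; test concentration not given here.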 The settings on record: E. coli DRC41 growth, higher = more signal, called active from +8 up or from −8 down.
Test [17] can be described thus: probe aLefty2 binding to arrayed compounds – biochemical, biotinylated probe, 635/667 nm fluorescence, primary screen (AID 1094).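 Note: score merges spot fluorescence near 667 nm with spot signal-to-noise ratio.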 Particulars: small-molecule microarray, higher = more signal.
In test [18] the test system is Noggin (protein binding on small-molecule microarray). Description: small molecules binding Noggin protein – biochemical, 635/667 nm fluorescence, primary screen (AID 1095).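 Note: score merges 667 nm feature fluorescence with signal to noise over triplicate slides.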 The settings on record: 635 nm fluorescence, higher = more signal.
The target of test [19] is Neurogenic locus notch homolog protein 3 (Homo sapiens) (UniProt Q9UM47). Description: small molecules binding NOTCH3 protein – biochemical, 635/667 nm fluorescence, primary screen (AID 1096). The settings on record: small-molecule microarray, 635 nm fluorescence, higher = more signal.
Test [20] in a line: probe aEGFR binding to arrayed compounds – biochemical, biotinylated probe, 635/667 nm fluorescence, primary screen (AID 1097).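 Note: probe is a biotinylated anti-EGFR antibody binding compounds printed on slides; score combines fluorescence near 667 nm and signal to noise of each spot.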 Particulars: small-molecule microarray, higher = more signal.

Active and inactive are the calls of the source.

Sequence of Neurogenic locus notch homolog protein 3 (Homo sapiens) (Q9UM47 whole entry, looked up): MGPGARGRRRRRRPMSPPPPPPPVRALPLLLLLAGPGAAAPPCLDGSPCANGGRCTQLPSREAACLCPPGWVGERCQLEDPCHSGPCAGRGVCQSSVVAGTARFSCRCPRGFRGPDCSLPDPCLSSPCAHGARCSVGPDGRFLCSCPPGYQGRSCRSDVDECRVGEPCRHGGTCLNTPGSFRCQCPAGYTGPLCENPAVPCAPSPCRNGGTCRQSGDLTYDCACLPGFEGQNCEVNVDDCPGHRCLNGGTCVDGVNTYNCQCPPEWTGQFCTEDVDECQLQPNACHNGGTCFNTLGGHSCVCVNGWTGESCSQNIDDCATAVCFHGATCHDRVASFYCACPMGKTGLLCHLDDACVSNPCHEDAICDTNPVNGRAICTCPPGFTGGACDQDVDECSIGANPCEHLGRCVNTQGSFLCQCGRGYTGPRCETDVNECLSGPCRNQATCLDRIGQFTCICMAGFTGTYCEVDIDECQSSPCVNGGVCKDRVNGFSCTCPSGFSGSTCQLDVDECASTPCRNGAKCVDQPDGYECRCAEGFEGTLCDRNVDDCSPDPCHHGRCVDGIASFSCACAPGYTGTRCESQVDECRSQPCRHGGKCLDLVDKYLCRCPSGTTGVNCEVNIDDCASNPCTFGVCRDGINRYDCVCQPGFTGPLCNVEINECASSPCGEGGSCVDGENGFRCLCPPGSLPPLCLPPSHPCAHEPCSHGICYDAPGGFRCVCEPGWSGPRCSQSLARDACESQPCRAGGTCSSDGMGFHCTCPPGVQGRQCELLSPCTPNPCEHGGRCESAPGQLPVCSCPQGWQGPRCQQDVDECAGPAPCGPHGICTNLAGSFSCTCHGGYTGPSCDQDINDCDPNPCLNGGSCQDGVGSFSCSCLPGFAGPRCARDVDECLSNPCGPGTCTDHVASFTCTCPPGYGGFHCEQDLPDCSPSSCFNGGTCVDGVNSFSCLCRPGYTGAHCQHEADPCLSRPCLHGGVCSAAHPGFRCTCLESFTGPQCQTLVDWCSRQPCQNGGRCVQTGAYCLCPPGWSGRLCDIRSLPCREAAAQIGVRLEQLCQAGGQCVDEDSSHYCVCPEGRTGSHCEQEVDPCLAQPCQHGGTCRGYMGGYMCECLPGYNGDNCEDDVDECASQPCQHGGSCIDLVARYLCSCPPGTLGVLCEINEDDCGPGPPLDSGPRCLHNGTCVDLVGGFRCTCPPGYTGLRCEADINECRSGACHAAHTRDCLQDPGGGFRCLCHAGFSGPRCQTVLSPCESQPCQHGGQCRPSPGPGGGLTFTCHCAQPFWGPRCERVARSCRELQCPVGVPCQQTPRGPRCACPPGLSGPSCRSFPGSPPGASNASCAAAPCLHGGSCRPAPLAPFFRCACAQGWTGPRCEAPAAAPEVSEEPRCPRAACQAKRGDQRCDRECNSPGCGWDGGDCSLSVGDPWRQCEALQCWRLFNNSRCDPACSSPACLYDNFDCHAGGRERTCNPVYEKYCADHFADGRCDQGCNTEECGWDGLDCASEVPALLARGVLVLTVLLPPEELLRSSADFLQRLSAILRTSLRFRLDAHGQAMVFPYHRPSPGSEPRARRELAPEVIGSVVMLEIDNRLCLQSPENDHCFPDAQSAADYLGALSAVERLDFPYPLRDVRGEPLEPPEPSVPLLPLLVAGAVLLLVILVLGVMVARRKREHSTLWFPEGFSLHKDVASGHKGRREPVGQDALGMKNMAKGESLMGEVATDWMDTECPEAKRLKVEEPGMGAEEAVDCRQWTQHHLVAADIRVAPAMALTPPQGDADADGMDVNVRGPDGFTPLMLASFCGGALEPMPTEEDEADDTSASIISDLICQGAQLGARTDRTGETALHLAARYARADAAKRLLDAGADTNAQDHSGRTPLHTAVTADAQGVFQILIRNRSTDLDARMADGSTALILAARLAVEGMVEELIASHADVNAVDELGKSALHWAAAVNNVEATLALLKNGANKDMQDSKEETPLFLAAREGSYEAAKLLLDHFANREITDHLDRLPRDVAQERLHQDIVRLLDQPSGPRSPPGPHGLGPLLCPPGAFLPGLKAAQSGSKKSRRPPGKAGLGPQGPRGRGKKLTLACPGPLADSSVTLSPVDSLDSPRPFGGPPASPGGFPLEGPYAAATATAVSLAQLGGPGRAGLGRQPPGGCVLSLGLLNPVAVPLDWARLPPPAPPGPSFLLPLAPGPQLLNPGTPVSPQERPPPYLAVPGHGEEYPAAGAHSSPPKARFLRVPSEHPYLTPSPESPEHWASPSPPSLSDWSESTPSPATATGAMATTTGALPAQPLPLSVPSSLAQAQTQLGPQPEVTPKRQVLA
Sequence of Pro-neuregulin-1, membrane-bound isoform (Homo sapiens) (Q02297 whole entry, looked up, the tested form may be a part, canonical isoform): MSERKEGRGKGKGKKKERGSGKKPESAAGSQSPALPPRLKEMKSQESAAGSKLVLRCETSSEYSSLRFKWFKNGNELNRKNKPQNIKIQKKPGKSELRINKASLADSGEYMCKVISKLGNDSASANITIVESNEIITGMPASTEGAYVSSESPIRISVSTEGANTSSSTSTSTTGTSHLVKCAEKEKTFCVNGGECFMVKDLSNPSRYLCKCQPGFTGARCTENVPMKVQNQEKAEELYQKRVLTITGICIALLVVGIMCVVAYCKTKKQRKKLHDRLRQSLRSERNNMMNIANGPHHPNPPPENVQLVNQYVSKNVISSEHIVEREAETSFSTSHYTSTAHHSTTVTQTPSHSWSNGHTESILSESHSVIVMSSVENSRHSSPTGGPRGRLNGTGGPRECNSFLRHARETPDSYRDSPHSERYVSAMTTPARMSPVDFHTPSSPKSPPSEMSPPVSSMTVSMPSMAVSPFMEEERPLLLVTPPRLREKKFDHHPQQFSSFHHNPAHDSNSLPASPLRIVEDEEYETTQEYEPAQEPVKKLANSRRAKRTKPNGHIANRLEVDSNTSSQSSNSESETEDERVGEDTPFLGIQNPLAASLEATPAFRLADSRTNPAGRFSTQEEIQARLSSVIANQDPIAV
Sequence of Torsin-1A-interacting protein 2 (Homo sapiens) (Q8NFQ8 whole entry, looked up): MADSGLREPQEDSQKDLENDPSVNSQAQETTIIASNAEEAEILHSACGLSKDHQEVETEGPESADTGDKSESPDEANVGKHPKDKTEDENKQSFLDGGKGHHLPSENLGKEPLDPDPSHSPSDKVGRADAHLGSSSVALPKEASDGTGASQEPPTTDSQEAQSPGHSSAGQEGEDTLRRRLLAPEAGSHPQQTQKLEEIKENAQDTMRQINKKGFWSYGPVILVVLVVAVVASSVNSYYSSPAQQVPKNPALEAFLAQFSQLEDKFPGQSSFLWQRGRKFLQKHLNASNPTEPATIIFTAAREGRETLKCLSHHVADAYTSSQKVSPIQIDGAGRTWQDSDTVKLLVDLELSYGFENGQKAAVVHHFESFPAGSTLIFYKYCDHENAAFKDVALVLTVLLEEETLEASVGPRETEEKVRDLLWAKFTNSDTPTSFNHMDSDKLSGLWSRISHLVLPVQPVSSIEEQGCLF

Take `CC(CCC(=O)OC[C@H]1O[C@H](C#Cc2ccccc2)C=C[C@@H]1Oc1ccc(C)cc1)=NO[C@@H](C)c1cn([C@H](CO)Cc2ccccc2)nn1`: the composite z-score in test [1] was -0.583; in test [2], 0.0364; in test [3], 0.0092; in test [4], 0.63; in test [5], 0.161; in test [6], 0.122. Also, the composite z-score in test [7] is 0.0865; in test [9] it was 0.263; in test [10], -0.327; in test [11] it was 0.668; in test [15] it was 0.373; in test [17], -0.145. The values for the composite z-score in [18], in [19] and in test [20] were 0.237, 0.281 and -0.0461, respectively. Also, the z-score was 1.02 (inactive) in test [8]; 0.846 (inactive) in test [12]; 0.21 (inactive) in [13]; 12.2 (active) in test [14]; -0.434 (inactive) in [16].

Consider `CCCCc1nc2c(c3c1C[C@H](C)OC3)CN(CCC(C)C)CC2`, for which the composite z-score was -0.578 in [1]; 0.252 in test [2]; -0.0687 in test [3]; 0.509 in [4]; 1.16 in test [5]; 0.788 in test [6]. Further, the composite z-score in test [7] was 1.17; in test [9] it was 0.295; in test [10], -0.199; in test [11], 1.49; in test [15] it was 2; in [17] it was -0.114. For the same compound, the composite z-score in [18] is 0.582; in test [19] it was 1.11; in test [20], -0.0627. Moreover, the z-score in test [8] was 0.607 (inactive); in test [12], -0.147 (inactive); in test [13] it was -1.52 (inactive); in test [14], -1.07 (inactive); in [16] it was 0.567 (inactive).

Consider `COC(=O)[C@H](C)NC(=O)CCC1CC(OC(=O)NCCc2ccc(F)cc2)CC2(CCCC(COC(=O)NCC(c3ccccc3)c3ccccc3)O2)O1` (stereo not given in full), for which the composite z-score in test [1] was -0.342; in test [2], -0.266; in test [3] it was -0.124; in test [4] it was 0.462; in [5] it was 1.29; in [6], 0.846. The composite z-score in [7] is 1.2; in [9], 0.107; in test [10], -0.247; in [11] it was 0.915; in test [15], 1.88; in test [17] it was -0.175. The composite z-score in test [18] is 0.409; in test [19], 0.897; in test [20] it was -0.094. Moreover, the z-score in [8] was 1.38 (inactive); in test [12] it was 0.304 (inactive); in test [13], 0.917 (inactive); in test [14], 1.56 (inactive); in [16], 0.115 (inactive).

On to `CO[C@H]1COC(=O)[C@H](C)NC(=O)[C@@H](C)COC(=O)CC=C[C@@H]1C`, for which the composite z-score in [1] was -0.618; in test [2], 1.06; in [3], -0.116; in test [4] it was 0.409; in [5], -0.0804; in test [6], -0.194. Also, the composite z-score was 0.547 in test [7]; 0.0356 in test [9]; -0.434 in test [10]; 0.748 in [11]; -0.498 in test [15]; -0.103 in [17]. Further, the composite z-score in [18] was 0.3; in test [19], 0.674; in test [20] it was -0.02. In addition, the z-score is -0.599 (inactive) in test [8]; -0.156 (inactive) in test [12]; 0.473 (inactive) in test [13]; -0.564 (inactive) in test [14]; 0.2 (inactive) in [16].

For the compound `CCOC(=O)CCN1C(=O)[C@H]2[C@H]3[C@H](O)[C@H](O)CC(=NOCc4ccccc4)[C@@H]3CC[C@H]2C1=O`, the composite z-score in [1] was -0.572; in test [2], 0.227; in test [3], -0.201; in [4] it was 0.193; in test [5], 0.93; in test [6], 0.22. Moreover, the composite z-score in test [7] was 0.588; in test [9] it was 0.0033; in test [10], -0.0645; in [11], 0.454; in test [15], 0.175; in test [17], -0.147. For the same compound, the composite z-score in test [18] was 0.676; in test [19] it was 1; in [20], -0.0597. The z-score in test [8] was -0.48 (inactive); in test [12] it was -0.14 (inactive); in [13], 0.116 (inactive); in test [14] it was -0.664 (inactive); in [16], -0.961 (inactive).
